The text below walks through data of PubChem BioAssay (Tox21).

Results filed as inconclusive are left out. Where a call stands in place of a potency, no number is given. Unmarked numbers belong to inactive results. Activity calls are given as the source filed them. The call rests on the fitted dose curve; in most records, active means well fitted cell-killing curve with a large enough effect in the repeat runs; inconclusive means weak or mixed curves, or effect the other way; inactive means flat fitted curve, though single readings scatter.
Potency means the concentration at half of the fitted maximal effect.

The assay is described as follows: cAMP Responsive Elements (CRE) small molecule antagonists, cell-based qHTS assay: qHTS cell viability counter screen (AID 2060913). Further: nearly all actives have a fitted effect of over 40% in size. As to conditions: CRE-bla HEK293T viability, CellTiter-Glo luminescence, 5 h; series mostly up to 92.4 µM. The method, boiled down:
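Steps: cells plated and held 18 hrs at 37 C/5% CO2; compounds and NKH477 (0.25 uM final) added; 3 hrs incubation; reporter substrate read; CellTiter-Glo added to measure cytotoxicity by luminescence.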
Consider `O=C(O)CC(=O)C(=O)O`, for which the Potency result was “inactive”.

With `O=C(O)Cc1c(Cl)ccc(Cl)c1Cl`, the Potency result is “inactive”.

As for `CC1=C(/C=C/C(C)=C/C=C/C(C)=C\C(=O)O)C(C)(C)CCC1`, the Potency result was “inactive”.

On to `CC(C)(c1cc(Br)c(OCCO)c(Br)c1)c1cc(Br)c(OCCO)c(Br)c1`, for which the Potency result was “inactive”.

Take `CN(C)CCOCCN(C)C`: the Potency entry was “inactive”.

Regarding `c1ccc2scnc2c1`, the Potency result was “inactive”.

`O=Cc1c2ccccc2c(Cl)c2ccccc12`: the Potency result was “inactive”.

In the case of `CCN(Cc1cccc(S(=O)(=O)O)c1)c1ccc(C(=C2C=CC(=[N+](CC)Cc3cccc(S(=O)(=O)O)c3)C=C2)c2ccc(O)cc2S(=O)(=O)[O-])cc1`, the Potency entry was “inactive”.

Turning to `Cc1c(C(N)=O)cc([N+](=O)[O-])cc1[N+](=O)[O-]`, the Potency entry is “inactive”.

With `O=c1[nH]sc2cc(Cl)ccc12`, the Potency entry was “inactive”.

For `O=C1CCc2ccc(OCCCCN3CCN(c4cccc(Cl)c4Cl)CC3)cc2N1`, the Potency result was “inactive”.

With `C[Si]1(C)N[Si](C)(C)N[Si](C)(C)N1`, the Potency result was “inactive”.

`C#CCN(C)CCCOc1ccc(Cl)cc1Cl`: the Potency entry was “inactive”.

On to `N[C@H](C(=O)O)[C@@H](O)c1ccc(O)c(O)c1`, for which the Potency entry is “inactive”.

Take `O=C(O)c1c2ccccc2cc2ccccc12`: the Potency entry is “inactive”.

Consider `CCCCC/C(C=O)=C\c1ccccc1`, for which the Potency result was “inactive”.

In the case of `CC=O`, the Potency was 63.9 µM (active).

Consider `COc1ccc(Nc2ccc(OC)cc2)cc1`, for which the Potency entry is “inactive”.

With `COC(=O)C(c1ccccc1Cl)N1CCc2sccc2C1` (centres undefined), the Potency result was “inactive”.

For `CC(C)(C)c1ccc(O)c(O)c1`, the Potency result was “inactive”.

For the molecule `CCN(CC)CCOc1ccc(Cc2ccccc2)cc1`, the Potency result was “inactive”.

Take `O=C1Cc2cc(Cl)ccc2N1`: the Potency result is “inactive”.

Consider `CN1[C@@H]2CC[C@H]1CC(OC(=O)c1c[nH]c3ccccc13)C2` (some centres undefined), for which the Potency entry is “inactive”.

As for `O=C(O)c1cccc(O)c1`, the Potency result is “inactive”.

Regarding `CC(C)CCOCCC(C)C`, the Potency result is “inactive”.

For the molecule `C=C1c2cccc(O)c2C(O)=C2C(=O)[C@]3(O)C(O)=C(C(N)=O)C(=O)[C@@H](N(C)C)[C@@H]3[C@@H](O)[C@H]12`, the Potency result was “inactive”.

As for `CC(C)N=C(N)/N=C(\N)Nc1ccc(Cl)cc1`, the Potency entry was “inactive”.

For `Cc1cc(OI)c(C(C)C)cc1-c1cc(C(C)C)c(OI)cc1C`, the Potency entry was “inactive”.

In the case of `c1ccc2cc3c(ccc4ccccc43)cc2c1`, the Potency entry is “inactive”.

Take `Cc1cccc(C)c1[N+](=O)[O-]`: the Potency entry is “inactive”.

For the molecule `CCS(=O)(=O)c1ccc(OC)c(C(=O)OC)c1`, the Potency entry is “inactive”.

`Cc1cccc(N(C)C(=S)Oc2ccc3c(c2)CCC3)c1`: the Potency result is “inactive”.

Take `NCCOCCO`: the Potency entry is “inactive”.

For `CCN(CCC#N)c1ccc(N=Nc2c(Cl)cc([N+](=O)[O-])cc2Cl)cc1`, the Potency result was “inactive”.

With `CC(NN)c1ccccc1` (centres undefined), the viability change, negative = cytotoxic is -0.733% [at 18.9 µM].

For `Cc1c(C)c([N+](=O)[O-])c(C(C)(C)C)c([N+](=O)[O-])c1C`, the Potency result was “inactive”.

Regarding `CN1C(=O)N(c2ccccc2Br)Cc2cnc(Nc3ccc4c(c3)OCC(CO)O4)nc21` (centres undefined), the Potency result was “inactive”.

Turning to `Nc1ccc(C(=O)Oc2ccccc2)c(O)c1`, the Potency entry was “inactive”.

Consider `COc1ccc(OC)c(NC(=O)CC(C)=O)c1`, for which the Potency entry is “inactive”.
